Source: PubChem BioAssay
HEK293 viab = reduces viability of HEK-293 SNCA reporter cells; Potency, µM (top dose mostly 57.1 µM), inactives show at the top dose activity change, negative = cytotoxicity, hits mostly cytotoxic; 0.12% of 150,000 active; AID 1671193; HEK-293-SNCA-luc viability, GF-AFC fluorescence, 24 h;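 further: 0% = DMSO-treated cells and -100% = medium-only wells without cells; nearly all actives have a fitted effect of over 30% in size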
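Cytotoxicity counterscreen: after 24 h compound treatment of genome-edited SNCA-luciferase HEK-293 cells, live-cell protease substrate GF-AFC read by fluorescence after 30 min; activity scaled between DMSO (0%) and medium-only (-100%), curves Hill-fitted.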
HEK cytotox = HEK 293 cell cytotoxicity; HEK 293 viability, ATP luminescence (CellTiter-Glo), 48-72 h; Potency, µM (doses to about 115 µM), for inactives: at the highest dose activity change, negative = cytotoxicity, actives largely listed as inhibitors; 6.6% of 94,000 active; AID 1345083; further: nearly all actives have a fitted effect of over 60% in size
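HEK 293 cells seeded at 250 cells/well were exposed to compound for 48 or 72 hr at 37 degree Celsius. Viability taken as ATP content by CellTiter-Glo luminescence.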
NPR1 antag = antagonists of human natriuretic peptide receptor Npr1; Potency, µM (top dose mostly 46.3 µM), for the others: top-dose activity change, negative = inhibition, usual class: inhibitors; P16066; 1.6% of 76,000 active; HEK293 hNpr1 GloSensor cGMP, ANP-stimulated luminescence; calls by dose curve; further: nearly all actives have a fitted effect of over 60% in size
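HEK293 cells stably expressing human Npr1 and cGMP GloSensor pGS-40F, loaded 2 h with 2% GloSensor reagent, given compound 30 min at room temperature. Luminescence read before and 20 min after 0.1 nM hNppA.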
SNCA expr inhib = inhibitors of alpha-synuclein (SNCA) gene expression; Potency, µM (doses to about 57.2 µM), inactives show top-dose activity change, negative = inhibition, actives largely listed as inhibitors; 0.17% of 140,000 active; HEK-293 SNCA-luciferase knock-in, luminescence, 24 h; AID 1671194;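 further: plate controls were DMSO cells for no effect and cell-free wells for full effect; nearly all actives have a fitted effect of over 45% in size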
NIH3T3 tox = kills NIH 3T3 cells | NIH 3T3 viability, CellTiter-Glo ATP luminescence, 48-72 h | Potency, µM (doses to about 96.7 µM), without a hit: at the top dose activity change, negative = cytotoxicity, actives largely listed as inhibitors | 4.3% of 94,000 active | AID 1345082; further: nearly all actives have a fitted effect of over 55% in size
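First NIH 3T3 cells are plated at 400 cells/well; next compound is pinned in; then plates incubate 48 or 72 hr at 37 °C; finally CellTiter-Glo is added and luminescence read after 10 min.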
Luciferase inh = inhibitors of firefly (Photinus pyralis) luciferase. P08659. purified P. pyralis luciferase, luminescence, biochemical. Potency, µM (doses to about 115 µM), most hits filed as inhibitors. 2.5% of 76,000 active; further: nearly all actives have a fitted effect of over 65% in size
Target sequence (P08659 whole entry, looked up): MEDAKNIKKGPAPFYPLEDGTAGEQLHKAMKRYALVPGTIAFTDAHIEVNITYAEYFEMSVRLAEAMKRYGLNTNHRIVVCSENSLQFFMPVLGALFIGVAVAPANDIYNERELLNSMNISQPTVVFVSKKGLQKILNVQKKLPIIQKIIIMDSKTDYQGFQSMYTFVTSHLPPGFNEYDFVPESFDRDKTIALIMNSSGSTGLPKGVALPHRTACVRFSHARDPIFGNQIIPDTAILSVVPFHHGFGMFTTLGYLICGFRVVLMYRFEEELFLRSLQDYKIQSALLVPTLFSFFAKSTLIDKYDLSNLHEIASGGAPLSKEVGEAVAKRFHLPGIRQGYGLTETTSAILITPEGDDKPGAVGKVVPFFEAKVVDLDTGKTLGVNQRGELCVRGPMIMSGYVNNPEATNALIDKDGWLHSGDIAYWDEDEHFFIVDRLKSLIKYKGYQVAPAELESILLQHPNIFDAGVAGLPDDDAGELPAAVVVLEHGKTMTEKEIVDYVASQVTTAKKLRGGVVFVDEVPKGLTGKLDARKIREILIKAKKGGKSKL
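Cell-free enzyme assay, 10nM P. pyralis luciferase, luciferin and ATP each at 10uM. Inhibition profiled over a 6-point titration, read as luminescence.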
* marks the source's active call; other numbers are inactive results; i = inactive; ? = inconclusive; . = no result shown; [ ] = dose if it differs, or a comment. Compounds with a hit are over-represented: about 7.4% of the library has one in this group of screens. Unless noted, the call rests on the fitted dose curve; in most records, active means well fitted curve in the direction sought with a large enough effect; inconclusive means small, poorly fitted or top-dose-only effect, or another doubt; inactive means no such curve, though single readings can be large; an effect the other way counts as inactive or inconclusive. Unless noted, on the % scale 0 is the no-effect control and ±100 the full control effect; potency means the concentration at half of the fitted maximal effect.

SMILES	HEK293 viab	HEK cytotox	NPR1 antag	SNCA expr inhib	NIH3T3 tox	Luciferase inh
CC(=O)N1CCN(Cc2ccccc2-c2cccnc2)CC1	3%[12.5 µM]	-1%[172 µM]	.	-2%[87.6 µM]	-13%[138 µM]	.
O=C1NC2(CCN(Cc3ccc(F)cc3)CC2)COc2ccccc21	-4%[87.6 µM]	63µM*	8%[70.6 µM]	?	-22%[138 µM]	i
Fc1ccc(Nc2cnc3ccc(-c4ccccc4)nn23)cc1	-14%[87.6 µM]	100µM*	-22%[70.6 µM]	11%[87.6 µM]	79µM*	i
CCN1c2cc(C(=O)Nc3ccc(OC(F)(F)F)cc3)ccc2C(=O)N2CCCCCC21 (stereo not given)	21%[12.5 µM]	32µM*	-24%	?	25µM*	i
O=C(Nc1ccc(F)cc1)c1cnn2ncccc12	-8%[87.6 µM]	?	6%[70.6 µM]	118%[87.6 µM]	-26%[138 µM]	?
Cc1noc(-c2ccc(-c3noc(-c4ccc(C(F)(F)F)cc4)n3)cc2)n1	6%	.	.	33%	.	.
CN1CCC(NC(=O)c2ccc3c(c2)n(Cc2ccc(F)cc2)c(=O)c2ccnn23)CC1	?	25µM*	3%	7%	22µM*	i
CN(C)c1cccc(C(=O)N2CCC(c3n[nH]c(=O)n3-c3ccccc3)CC2)c1	-7%	4%	0%	132%	-20%	32µM*
C[S+](=O)([O-])N1CCN(c2ccc(C=O)cc2)C(=O)C1	-5%[87.6 µM]	-14%[172 µM]	.	-7%[87.6 µM]	i	.
CN(C)C[C@@H]1CN(c2ccccn2)C[C@H]1NC(=O)Cc1ccsc1	-5%	i	-1%	27%	1%	i
Cc1cc(C)cc(Nc2nc3cc(Cl)c(Cl)cc3nc2-n2nc(C)cc2C)c1	9%	.	.	12%	.	.
CC(C)(C)c1nnc2ccc(C(=O)NCc3cccs3)cn12	3%[87.6 µM]	-19%[172 µM]	.	1%[87.6 µM]	?	.
COc1ccc(C(=O)N2CCC(n3nccc3NC(=O)CC(C)C)CC2)cc1OC	2%	12%	6%	-1%	-3%	i
O=C(NCC1CCCCCC1)C1CCCN(Cc2cccc(-c3ccc(F)cc3F)c2)C1 (stereo not given)	-8%	?	.	-14%	?	.
COc1cc(CNC(=O)c2c(C)noc2-c2cc(OC)c(OC)c(OC)c2)cc(OC)c1	9%	?	-3%	3%	?	i
CC1Oc2ccc(NC(=O)C3CCCC3)cc2CN(Cc2ccc(F)cc2)C1=O (stereo not given)	-16%	?	-22%	-26%	25µM*	i
CSc1ccc(CNC(=O)c2cc3c(=O)[nH]c(C)cn3n2)cc1	12%	-9%	9%	196%	-25%	13µM*
COCCCn1c(=O)c(C(=O)NCc2ccc3c(c2)OCO3)nc2cccnc21	1%	-1%	.	-22%	?	.
Cc1noc(C)c1-c1cc2c(c(-c3cccc(O)c3)c1)C(=O)N(C)C2	-3%[87.6 µM]	?	-2%[70.6 µM]	35%[87.6 µM]	-51%[138 µM]	i
Cc1cc(NC(=O)C2CCN(c3cc(C(F)(F)F)ncn3)CC2)ccc1Br	-8%	25µM*	?	-34%	32µM*	i
COc1ccccc1CNC(=O)c1c(OCC(C)C)cc(=O)n2c1CCCCC2	-9%	-13%	4%	-1%	-18%	i
COC[C@@H]1CN(C(=O)c2n[nH]c3ccccc23)C[C@H]1c1nc(C)no1	-2%	4%	3%	-15%	-9%	i
O=C(Nc1cccc(C(F)(F)F)c1)N[C@H]1CO[C@H]2[C@@H]1OC[C@@H]2Nc1nccc(-c2ccc(-c3ccccc3)cc2)n1	?	35µM*	1%	?	32µM*	i
CC(=O)Nc1cccc(-c2nc(-c3c(C)noc3C)cc3cc(C)oc23)c1	-9%[87.6 µM]	79µM*	6%[70.6 µM]	28%[87.6 µM]	40µM*	i
O=c1cc(-c2cccnc2)oc2c(-c3ccccc3Oc3ccccc3)nccc12	?	100µM*	3%[70.6 µM]	30%[87.6 µM]	?	i
SMILES	HEK293 viab	HEK cytotox	NPR1 antag	SNCA expr inhib	NIH3T3 tox	Luciferase inh
CC(=O)Nc1cccc(-c2nc(-c3c(C)noc3C)cc3c2cc(-c2ccccc2)n3C)c1	-24%[87.6 µM]	?	-30%[70.6 µM]	-1%[87.6 µM]	11µM*	i
COC(=O)N1CCC2(CC1)CC(=O)N(c1ccccc1)c1ccccc1O2	-9%	-25%	-7%	5%	-12%	i
O=C(NCc1ccccn1)C1CCCCN1Cc1ccc(-c2ccsc2)cc1 (stereo not given)	1%	40µM*	.	-2%	40µM*	.
COc1ccccc1C(=O)N1CC(Oc2cccc(-c3nc(-c4ccccc4)no3)c2)C1	-8%	45µM*	-10%	162%	32µM*	7.9µM*
COc1ccc(-c2noc(-c3cccn3CC(=O)N(C)c3ccccc3)n2)cc1F	-24%	7%	-1%	15%	i	i
COc1cc(-c2cc3c(nc2-c2ccccc2)nc(C(=O)NC2CCN(C)CC2)n3C)ccn1	-5%	?	-8%	13%	?	i
Cc1ccc2oc([C@H]3CCN(Cc4ccc(C(=O)O)cc4)C3)nc2c1	-4%[87.6 µM]	-7%[172 µM]	2%[70.6 µM]	51%[87.6 µM]	?	71µM*
COc1ccc(F)cc1-c1cccc(C(=O)NCCNC(=O)c2ccccc2C)c1	-1%	?	.	?	?	.
CCCCn1c(=O)c(C(=O)NCC2CCCCC2)nc2cccnc21	-19%	35µM*	.	-26%	?	.
CC(C)OC(C)C(=O)N1CCc2onc(-c3ccc(C(F)(F)F)cc3)c2C1 (stereo not given)	4%	28µM*	-28%	10%	?	i
FC(F)(F)c1ccc(O[C@H]2COCCN(CC3CCCC3)C2)cc1	8%[87.6 µM]	112µM*	-3%[70.6 µM]	7%[87.6 µM]	89µM*	i
Cc1ccc(Nc2ccnc(N3CCCC(C(=O)NCc4cccc(F)c4)C3)n2)cc1 (stereo not given)	-2%[12.5 µM]	50µM*	.	-16%	?	.
O=C(O)CCn1ncc2cc(OCC3CCN(C(=O)COc4ccccc4)CC3)ccc21	-1%[87.6 µM]	4%[172 µM]	1%[70.6 µM]	11%[87.6 µM]	28µM*	i
O=C(O)CCn1ncc2cc(OCC3CCN(C(=O)OC4CCCC4)CC3)ccc21	8%[87.6 µM]	?	1%[70.6 µM]	3%[87.6 µM]	25µM*	?
CC#CCn1cc2c3c(cccc31)[C@H](CC(C)C)N[C@H](C(=O)N1CCN(C(C)=O)CC1)C2	2%[87.6 µM]	?	5%[70.6 µM]	-11%[87.6 µM]	?	i
Cc1ccc(NC(=O)N2Cc3[nH]cnc3C[C@H]2c2nc(-c3ccncc3)no2)cc1	3%[87.6 µM]	i	-4%[70.6 µM]	5%[87.6 µM]	2%[174 µM]	i
O=C(Nc1ccc(F)cc1)N1Cc2[nH]cnc2C[C@H]1c1nc(-c2ccc(F)cc2)no1	-21%[87.6 µM]	?	-15%[70.6 µM]	48%[87.6 µM]	?	?
COc1ccc(-c2ccc3c(c2)C(=O)N2CC[C@H](NC(=O)CSC)[C@H]2C(=O)N3)cc1	4%[87.6 µM]	?	-2%[70.6 µM]	38%[87.6 µM]	?	25µM*
